{"source": "PubChem BioAssay (NCI)", "note": "This is part of a sample that, as a whole, favours compounds with a hit. Of some 79,000 tested, about 15% had one in any assay. A number with no mark means an inactive call. No stated cut-off is given here; in the data, active means growth inhibition above about 70%; inactive means the rest."}
{"assay": "NCI Yeast Anticancer Drug Screen. Data for the bub3 strain (AID 167)", "conditions": "S. cerevisiae bub3 mutant strain, at 3.7 µM, active compounds read high", "in_short": "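Growth of a checkpoint-deficient yeast mutant is measured after compound exposure. Values represent inhibition relative to vehicle.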", "units": {"growth inhibition": "%"}}
{"smiles": "O=C1/C(=C/c2ccccc2)CCCC1CN1CCCCC1", "note": "(configuration not stated)", "growth inhibition": 53}
{"smiles": "C#CCN(Cc1ccc2nc(N)[nH]c(=O)c2c1)c1ccc(C(=O)NC(CCC(=O)O)C(=O)O)cc1", "note": "(configuration not stated)", "growth inhibition": -8}
{"smiles": "CCOC1(c2cccc([N+](=O)[O-])c2)c2ccccc2Oc2ccccc21", "growth inhibition": -2}
{"smiles": "O=C(O)CNC(=S)Nc1ccccc1", "growth inhibition": -39}
{"smiles": "N/C(=N/N=C/c1cc(Br)cc(Br)c1O)NO", "growth inhibition": -60}
{"smiles": "C[Si](C)(C)/C=C/CCNC(C#N)c1ccccc1", "note": "(configuration not stated)", "growth inhibition": 7}
{"smiles": "CCCCCCCCCCCCCCCCOP(=O)(O)OCC(N)C(=O)O", "note": "(configuration not stated)", "growth inhibition": -29}
{"smiles": "CC1=C(C(=O)NCc2ccccc2)C(c2ccccc2)C(C(=O)NCc2ccccc2)=C(C)N1", "growth inhibition": 1}
{"smiles": "O=[N+]([O-])c1cc(S(=O)(=O)Nc2ccccc2)ccc1Nc1ccccc1", "growth inhibition": 40}
{"smiles": "CCOC(=O)C(Br)C(Br)c1ccccc1Cl", "note": "(configuration not stated)", "growth inhibition": 7}
{"smiles": "CCOC(=O)C1=C(C)NC(C)=C(C(=O)OCCNC(=O)c2ccc(N=[N+]=[N-])cc2)C1c1ccccc1C(F)(F)F", "note": "(configuration not stated)", "growth inhibition": -7}
{"smiles": "Cc1cc(C)c(NC(=S)NC(=O)c2ccccc2)cc1C", "growth inhibition": -17}
{"smiles": "CNCCCNc1c2ccccc2nc2cccc([N+](=O)[O-])c12", "growth inhibition": 38}
{"smiles": "COc1c(O)c(C=O)c(Br)c(C=O)c1O", "growth inhibition": -1}
{"smiles": "Cc1c(C)c(C)c(CSC(=N)N)c(C)c1C", "growth inhibition": -9}
{"smiles": "O=C(CSC(=S)N1CCCCC1)Nc1nc2c(s1)CCCC2", "growth inhibition": -8}
{"smiles": "CNC(=O)OCc1c(COC(=O)NC)c(-c2ccc(Cl)cc2)n2c1CCC2", "growth inhibition": -69}
